From the supplement of paper PMC11417369
± gives the standard deviation of the averaged measurements. Over roughly 25,000 sequences, “ln(normalized median fluorescence intensity)” has its median near 7.9; the highest 2% begin near 11. This is one part of a sample in which the highest values are shown more often than they occur.

The sequences below were run on PfAP2-I AP2 domain 3 (GST-tagged) (assay: gcPBM binding intensity (ln(normalized median fluorescence intensity)); higher = stronger DNA binding).
In short: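 GST-tagged P. falciparum DNA-binding domains produced in E. coli were incubated for 1 h on an Agilent 4 × 180k array of primer-extended double-stranded 36-bp intergenic genomic probes with negative controls. Binding intensity is the highest Masliner-normalised natural-log median intensity across replicate spots of either probe orientation, with bound protein detected by Alexa488 anti-GST antibody at 488 nm.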

Sequence | gcPBM binding intensity (ln)
ATAAAAAAAAATATTTGTACACATATTTATATATTA [XGTACX_site8147] | 7.63 ± 0.36
GGTTATAACCCACATGCACACGTAAATAAATATTAT [CACACA_site5992] | 8.77 ± 0.3
TACTATTATAAATATGTGCACTTCAATAATATACTA | 10.4 ± 0.11
TATGTGAATAAATAAGCACACATAAACACATATATA [CACACA_site9359] | 8.06 ± 0.42
TGTTATTAAAATATAGTGCATAATTAACCATTATAA [GTGCAC_site9594] | 10.8 ± 0.65
TTTATATTAATTGATGTGCACTGAAATATTTGTCCA [GTGCAC_site9655] | 10.3 ± 0.28
AAAAATGTATGTATGGTGCAGTATTCATATCATTTT [GTGCAC_site9458] | 10.93 ± 0.057
TTATTTTATTTTTGTGCACACTGATAAATTGAAAAG [CACACA_site2949] | 10.8 ± 0.22
TATTCAATACTTAATGCACACAATAAAAAAAATATG [CACACA_site2467] | 10.9 ± 0.71
AAATATATAAAAGTATGTACATATGAAAAATATATA [XGTACX_site6165] | 8 ± 0.52
ATGAAATATGCACAGTGTACTTTTATGAGGAACATA [XGTACX_site426] | 9.045 ± 0.064
AATAAATAGAAAGAGGTGCTACATTATATTATTTAT | 8.73 ± 0.3
TATATATATTCTTTAAAACACACGTAAAGAAGAATT [CACACA_site2718] | 7.94 ± 0.62
CATATAATTTTATGGGTGCATTTTTTTGTAAGACCA | 10.1 ± 0.58
ACATTTACAAGGAAAGTGCATATAAGAAAAATAAAA [GTGCAC_site9587] | 10.2 ± 0.11
TATAGATACACTTTGTGTACATAAAAATTGTATTAA [XGTACX_site7137] | 7.66 ± 0.29
ATACATACATATGTATGTACGTATGTATGTATGTAT [XGTACX_site3853] | 8 ± 0.2
TATTAAAGCACCCATGCACACACACTAAGGAAAAGA [CACACA_site7961] | 11.6 ± 0.71
AAGGAATATGTATATACACACAGGTACATATATATA [CACACA_site441] | 8.16 ± 0.71
TCCCAATTTCTATCCTGTACAGACATAAATATATAC [XGTACX_site5937] | 8.31 ± 0.49
TTTTCATTCTTTTCCTTTGATTTACAATAGTATATT [GTGCAC_negctrl_site687] | 7.72 ± 0.79
GAAATATAATTTATTACACACATTTTAAAAAAATTC [CACACA_site1087] | 7.74 ± 0.18
AGCTACAAAAATTAATATATATATGTATAGTTATAC [TGCATGCA_negctrl_site531] | 7.38 ± 0.59

Sequence | gcPBM binding intensity (ln)
TATATATTATATAAGAGTACATATAATTATAGTTTT [XGTACX_site5039] | 7.71 ± 0.52
GAACAAAATTTTATATGTACATAATATTTATATATA [XGTACX_site3667] | 8 ± 0.2
ATCATATTTTTATGTGTGCACTTTTTTTTTTTTTTT [GTGCAC_site9555] | 10.25 ± 0.014
AAAGAAATAAGGTGCACACATATACAGATATATATA [CACACA_site4399] | 10.3 ± 0.4
TATTCGTGCAATAATAGTACACTTATAAATTATTCA [XGTACX_site8993] | 11.2 ± 0.66
ATATATTATATTATATGTACTTAAAAAAGTGCAAAG [XGTACX_site318] | 8.485 ± 0.035
TACACATAATATAATGCATGTGTGATGTATGTTTAA [TGCATGCA_site697] | 8.09 ± 0.66
AATATAACTTTTTGCACACTTAATTTTTTTTTTTAA [CACACA_site3365] | 9.79 ± 0.11
ATTATGAATTTAAGACGTACAAAAAATTTTTATTCA [XGTACX_site5682] | 7.8 ± 0.31
TTTTTTTTTTTTGAAACATGCATTGTTTTATTCTTA [TGCATGCA_site15] | 7.99 ± 0.85
GCATGCACGGAAAAAAGTACATATATAAATTTGGTT [XGTACX_site3393] | 8.2 ± 0.52
CATTTGCACCCGCACACACACATAAAAAGAAAAATA [CACACA_site4350] | 10.7 ± 0.8
AAATAACCCACGTGCATGCACTTCAATAACTGAACT | 11.3 ± 0.14
AAATTATAATATAATACACACATAAAAAAAAAATCA [CACACA_site3634] | 7.76 ± 0.45
TAAATATATAAACACACACACATTAATACAGATATT [CACACA_site5851] | 7.72 ± 0.54
TTTGTTCATATTATTGTGCACTTAAACGTAACAAAA [GTGCAC_site9505] | 11.3 ± 0.39
CTATTATAATATTTTACACACCATGTAAAATATATA [CACACA_site3206] | 7.75 ± 0.39
TTTTAAATACTTTATTGTACATTATATATATATATA [XGTACX_site7021] | 8.88 ± 0.042
ATATATTTATAATACACATGCAATGATATAATATAT [TGCATGCA_site20] | 8.43 ± 0.75
ATAAATAAAACAACAGTGCAATAAAATTAGTTGAGG | 10.9 ± 0.25
ATAATAAATACACTAGTGCAAAATAATATATGTACT [GTGCAC_site9707] | 10.4 ± 0.22
TATAATAATATAATGGTGCATGTATATAACCATATA | 9.21 ± 0.14
TACATTTTACTTGTTACACACATATAAAATTAACCA [CACACA_site2922] | 7.82 ± 0.5
